This is an account of results in PubChem BioAssay (NCI).

The panel holds about 79,000 compounds, 15% with a hit somewhere; the sample as a whole holds those more often. Values without a mark were called inactive. Active and inactive are the calls of the source. No stated cut-off is given here; in the data, active means growth inhibition above about 70%; inactive means the rest.

The assay in a line: NCI Yeast Anticancer Drug Screen. Data for the CLN2oe strain (AID 163).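 Further: 0% = growth of vehicle-only control cultures.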 The conditions noted are these: S. cerevisiae CLN2oe strain, hits give high values. The procedure: Growth inhibition of yeast strains with defined genetic alterations is measured as a screen for potential anti-cancer activity. Selected strains with alterations in DNA damage repair or cell cycle control were exposed to compounds and growth inhibition was measured relative to vehicle treated controls. The strain used in this assay is CLN2oe

Consider `CN(C)CCNc1ccc2ncnc3c2c1C(=O)c1ccccc1-3`, for which the growth inhibition was 5% (at 1.2 µM); 8% (at 3.7 µM); 26% (at 11.0 µM); 59% (at 33.0 µM); 74% (active) (at 100.0 µM).

As for `CCOC(=O)C#Cc1ccc([N+](=O)[O-])cc1`, the growth inhibition (at 1.2 µM) was 1%; the growth inhibition (at 3.7 µM) is -2%; the growth inhibition (at 11.0 µM) is -3%; the growth inhibition (at 33.0 µM) was 2%; the growth inhibition (at 100.0 µM) is 10%.

Turning to `O=C1C=C(Cl)C(=O)N1c1cccc(Cl)c1`, the growth inhibition (at 1.2 µM) is -13%; the growth inhibition (at 3.7 µM) is 33%; the growth inhibition (at 11.0 µM) was 99% (active); the growth inhibition (at 33.0 µM) is 99% (active); the growth inhibition (at 100.0 µM) was 99% (active).

As for `O=C(O)Cc1cc(F)ccc1C(=O)O`, the growth inhibition reads like this: (at 1.2 µM) 1%; (at 3.7 µM) 4%; (at 11.0 µM) 12%; (at 33.0 µM) 7%; (at 100.0 µM) 12%.

Consider `CN(C)Cc1cc(N=Nc2ccc(Cl)cc2)ccc1OC(=O)c1ccccc1`, for which the growth inhibition is 3% (at 1.2 µM); -1% (at 3.7 µM); 1% (at 11.0 µM); 0% (at 33.0 µM); 5% (at 100.0 µM).

Take `C[C@@](O)(/C=C/[C@H]1CC=CC(=O)O1)[C@@H](C[C@@H](O)\C=C/C=C\C=C\CO)OP(=O)(O)O`: the growth inhibition by setting is: (at 1.2 µM) 46%; (at 3.7 µM) 26%; (at 11.0 µM) 25%; (at 33.0 µM) 54%; (at 100.0 µM) 82% (active).

For the compound `COc1cc(/C=N/Nc2nnc3c4ccccc4c4ncccc4c3n2)cc(OC)c1OC`, the growth inhibition is -8% (at 1.2 µM); -2% (at 3.7 µM); -2% (at 11.0 µM); -3% (at 33.0 µM); 1% (at 100.0 µM).

On to `Oc1ccc(SCc2ccc(NCc3ccccc3)cc2)cc1`, for which the growth inhibition reads like this: (at 1.2 µM) 12%; (at 3.7 µM) 13%; (at 11.0 µM) 13%; (at 33.0 µM) 40%; (at 100.0 µM) 90% (active).
